# From PubChem BioAssay (NCATS)
# Records with an inconclusive call do not appear. A call without a number means that no potency is given here. Activity calls are given as the source filed them. Unless noted, calls follow the shape of the dose curve; as a rule, active = well fitted curve in the direction sought with a large enough effect; inconclusive = small, poorly fitted or top-dose-only effect, or another doubt; inactive = no such curve, though single readings can be large; an effect the other way counts as inactive or inconclusive. Peptide text beside a SMILES is read from it.
# What was measured:
# [1] = target: Cytochrome P450 3A4 (Homo sapiens) (UniProt P08684); assay: qHTS Assay for Inhibitors and Substrates of Cytochrome P450 3A4 (AID 884); also: nearly all actives have a fitted effect of over 50% in size; also: potency is read from the fitted curve at half-maximal effect
# Chain of Cytochrome P450 3A4 (Homo sapiens) (P08684 whole entry, looked up): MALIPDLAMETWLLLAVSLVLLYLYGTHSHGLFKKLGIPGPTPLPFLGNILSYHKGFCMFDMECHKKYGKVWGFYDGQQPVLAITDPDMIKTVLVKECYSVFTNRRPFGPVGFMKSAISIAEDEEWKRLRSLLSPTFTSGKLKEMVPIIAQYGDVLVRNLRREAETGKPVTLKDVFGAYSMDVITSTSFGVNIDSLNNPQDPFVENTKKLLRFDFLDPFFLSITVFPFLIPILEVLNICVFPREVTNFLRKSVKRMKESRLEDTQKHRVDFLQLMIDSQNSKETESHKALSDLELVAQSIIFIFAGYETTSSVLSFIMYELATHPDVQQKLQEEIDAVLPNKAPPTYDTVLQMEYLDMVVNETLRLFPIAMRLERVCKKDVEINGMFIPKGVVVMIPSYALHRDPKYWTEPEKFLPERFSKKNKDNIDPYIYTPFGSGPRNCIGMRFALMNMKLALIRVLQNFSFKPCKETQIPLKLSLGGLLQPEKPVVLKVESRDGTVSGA
# How it was run: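 Luminescent readout of luciferin produced by CYP3A4 (20 nM) dealkylation of Luciferin-PPXE, 25 uM (its KM). NADPH-driven reaction ran 60 min at RT after 10 min compound preincubation; data scaled to 57 uM ketoconazole as 100% inhibition.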
# [2] = Confirmation and Secondary Assay for Modulators of Hemoglobin Beta Chain Splicing at IVS2 654 locus (AID 910);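 also: HeLa cells stably carrying EGFP split by mutant beta-globin IVS2-654 intron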
# How it was run: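 HeLa cells stably expressing EGFP interrupted by β-globin IVS2-654 intron, seeded overnight in Opti-MEM/2% FCS, then treated 2 days at 37 °C. Restored splicing read as total peak GFP intensity per well by laser scanning cytometry (488 nm excitation, 500–520 nm emission); 500 nM antisense PNA as control.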
# [3] = Confirmation and Secondary Assay for Modulators of Hemoglobin Beta Chain Splicing at IVS2 705 locus (AID 930);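 also: HeLa cells stably expressing the EGFP-705 splicing reporter; GFP fluorescence per well restored by corrected splicing of the IVS2-705 intron in EGFP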
# How it was run: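 Fluorescence gain (488 nm laser, 500-520 nm PMT) reflects restored correct splicing of a mutant IVS2-705 intron inside EGFP in stably transfected HeLa cells after 2-day compound treatment.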
# [4] = qHTS Assay for Lipid Storage Modulators (AID 1519; calls by dose curve); details: Drosophila S3 cells, BODIPY lipid droplet/cell ratio, laser cytometry, cells loaded with oleic acid; for activity change, negative = inhibition: at 57.5 µM (top of the series)
# How it was run: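 Cells seeded at 5,000 per well were treated with compounds over a concentration series and loaded with oleic acid (400 uM, as added). Lipid droplet fluorescence (488 nm excitation, 500-530 nm channel) was read by laser-scanning cytometry and normalized to 20 uM Triacsin C.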
# [5] = target: Ubiquitin carboxyl-terminal hydrolase 1 (Homo sapiens) (UniProt O94782); assay: Inhibitors of USP1/UAF1: Pilot qHTS (AID 504865);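 also: rhodamine fluorescence freed from ubiquitin-rhodamine substrate followed over time; top concentration of the series differs between compounds; nearly all actives have a fitted effect of over 35% in size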
# Chain of Ubiquitin carboxyl-terminal hydrolase 1 (Homo sapiens) (O94782 whole entry, looked up): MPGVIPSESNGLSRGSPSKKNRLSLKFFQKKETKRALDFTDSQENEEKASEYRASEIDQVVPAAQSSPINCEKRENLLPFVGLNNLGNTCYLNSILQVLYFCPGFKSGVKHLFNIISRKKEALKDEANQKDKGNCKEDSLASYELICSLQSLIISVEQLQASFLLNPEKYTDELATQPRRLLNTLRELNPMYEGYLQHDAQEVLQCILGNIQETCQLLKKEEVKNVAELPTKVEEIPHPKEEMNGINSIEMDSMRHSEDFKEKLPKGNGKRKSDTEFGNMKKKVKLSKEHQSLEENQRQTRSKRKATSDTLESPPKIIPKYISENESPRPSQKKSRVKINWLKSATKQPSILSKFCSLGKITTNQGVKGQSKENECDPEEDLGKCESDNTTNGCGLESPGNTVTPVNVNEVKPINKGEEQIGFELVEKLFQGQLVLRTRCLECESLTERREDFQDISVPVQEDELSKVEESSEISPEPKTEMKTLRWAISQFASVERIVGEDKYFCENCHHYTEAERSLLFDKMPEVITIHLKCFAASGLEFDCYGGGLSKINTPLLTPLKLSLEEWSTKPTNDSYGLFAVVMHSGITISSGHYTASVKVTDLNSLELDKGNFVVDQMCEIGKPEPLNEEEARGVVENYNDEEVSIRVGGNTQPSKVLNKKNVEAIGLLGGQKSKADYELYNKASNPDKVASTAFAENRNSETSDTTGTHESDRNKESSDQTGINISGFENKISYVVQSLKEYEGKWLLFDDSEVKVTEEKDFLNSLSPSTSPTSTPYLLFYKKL
# How it was run: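 Enzyme-free wells gave the negative control, while test wells held 1nM USP1/UAF1 preincubated with compound for 15 min at room temperature. Ub-Rho at 150nM final started the reaction, and fluorescence at 480/540 nm was recorded kinetically.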
# [6] = measured here: cell count channel max response
# [7] = measured here: lipid channel max response
Structure (SMILES),Potency [1],Potency [2],Potency [3],"activity change, negative = inhibition [4]","max response [4, 6] [%]","max response [4, 7] [%]",Potency [5]
CCOc1ccc(C(=O)c2ccc(O)c(O)c2O)cc1,inactive,inactive,inactive,4.84% (inactive),-5.66,-2.36,inactive
CC(=O)OCC1OC(n2cnc3c(=O)[nH]cnc32)C(OC(C)=O)C1OC(C)=O (stereo not drawn),inactive,inactive,inactive,3.9% (inactive),9.07,13.2,inactive
CC1CCC2(OC1)OC1CC3C4CCC5CC(O)CCC5(C)C4=CCC3(C)C1C2C (stereo not drawn),inactive,inactive,inactive,-0.725% (inactive),2.89,3.25,inactive
CC(=O)OCC(=O)[C@]1(O)C(OC(C)=O)CC2C3CCC4=CC(=O)C=C[C@@]4(C)[C@]3(F)C(O)C[C@]21C (stereo partly drawn),inactive,inactive,inactive,2.18% (inactive),7.55,12.5,inactive
CC(CCC(=O)O)C1CCC2C3CC[C@@H]4CCCC[C@@]4(C)C3CC[C@@]12C (stereo partly drawn),inactive,inactive,inactive,2.19% (inactive),13.8,19,inactive
COc1cccc(/C=C/C(=O)O)c1C(C)C,inactive,inactive,inactive,9.75% (inactive),13,26.7,inactive
COC1C(O)C(CO)OC1n1cnc2c(=O)[nH]c(N)nc21 (stereo not drawn),inactive,inactive,inactive,5.46% (inactive),13.5,20.7,inactive
CCOC(=O)C(=O)C1(C(=O)OCC)Oc2cc(OC)cc(OC)c2C(=O)C1c1ccccc1 (stereo not drawn),inactive,inactive,inactive,5.57% (inactive),9.96,15,inactive
CCC(CCC(C)C1CCC2C3CC=C4CC(OC(C)=O)CC[C@@]4(C)C3CC[C@@]12C)C(C)C (stereo partly drawn),inactive,inactive,inactive,5.75% (inactive),28.8,28.4,inactive
CC1O[C@@H](O[C@H]2C(Oc3cc(O)c4c(c3)OC(c3ccc(O)cc3)CC4=O)OC(CO)C(O)C2O)C(O)C(O)C1O (stereo partly drawn),inactive,inactive,inactive,6.1% (inactive),13,21.6,inactive
OCC1O[C@@H](OC2C(O)C(CO)O[C@@]2(CO)O[C@@H]2OC(CO)C(O)C(O)C2O)C(O)C(O)C1O (stereo partly drawn),inactive,inactive,inactive,4.82% (inactive),0.0409,4.57,inactive
Nc1nc2c([nH]c(=S)n2C2OC(CO)C(O)C2O)c(=O)[nH]1 (stereo not drawn),inactive,inactive,inactive,2.15% (inactive),0.955,15.7,inactive
C=C1CCC(O)C/C1=C/C=C1\CCC[C@@]2(C)C(C(C)/C=C/C(C)C(C)C)CC[C@@H]12 (stereo partly drawn),inactive,inactive,inactive,14.3% (inactive),33.4,55.4,inactive
CCC(/C=C/C(C)C1CCC2C3CC=C4CC(O)CC[C@@]4(C)C3CC[C@@]12C)C(C)C (stereo partly drawn),inactive,inactive,inactive,-0.637% (inactive),13.1,13.6,inactive
COc1cc(O)c(C(=O)O)c(O)c1,inactive,inactive,inactive,4.12% (inactive),1.93,6.74,inactive
CN(C)CC/C=C1/c2ccccc2COc2ccccc21,inactive,inactive,inactive,0.286% (inactive),3.97,10.6,inactive
CC(C)CCCC(C)C1CCC2C3CC=C4CC(O)CC[C@@]4(C)C3CC[C@@]12C (stereo partly drawn),inactive,inactive,inactive,2.88% (inactive),-11.4,-8.92,inactive
NCCCCC(N)C(=O)NC(Cc1ccc(O)cc1)C(=O)NC(CCCCN)C(=O)O (stereo not drawn) (H-Lys-Tyr-Lys-OH; configuration not given here),inactive,inactive,inactive,1.3% (inactive),3.42,5.58,inactive
CC1O[C@@H](Oc2c(-c3ccc(O)c(O)c3)oc3cc(O)cc(O)c3c2=O)C(O)C(O)C1O (stereo partly drawn),inactive,inactive,inactive,10.2% (inactive),19.3,40.6,inactive
CSc1ncnc2c1ncn2C1OC(CO)C(O)C1O (stereo not drawn),inactive,inactive,inactive,-6.93% (inactive),-18.3,-24.7,inactive
Nc1nc2[nH]c(=O)c(=O)[nH]c2c(=O)[nH]1,inactive,inactive,inactive,4.12% (inactive),1.82,6.32,inactive
CC(C(=O)O)C1CCC2C3CC=C4CC(O)CC[C@@]4(C)C3CC[C@]12C (stereo partly drawn),inactive,inactive,inactive,4.4% (inactive),6.91,12.2,inactive
CC1(C)Oc2ccc3ccc(=O)oc3c2CC1O (stereo not drawn),inactive,inactive,inactive,-1.55% (inactive),16,13.9,inactive
C[C@@]12CCC(O)C[C@H]1CCc1ccccc12 (stereo partly drawn),inactive,inactive,inactive,1.53% (inactive),0.578,6.01,inactive
CC(=O)OC1CC[C@@]2(C)C(CC[C@@]3(C)C2CC=C2C4CC(C)(C)CC[C@]4(C)CC[C@@]23C)C1(C)C (stereo partly drawn),inactive,inactive,inactive,4.64% (inactive),6.83,14,inactive

Structure (SMILES),Potency [1],Potency [2],Potency [3],"activity change, negative = inhibition [4]","max response [4, 6] [%]","max response [4, 7] [%]",Potency [5]
COc1cccc2c1CCC1=CC(=O)CC[C@@]12C,inactive,inactive,inactive,11.4% (inactive),2.03,15.6,inactive
O=c1[nH]c(=O)n(C2CC(O)C(CO)O2)cc1C(F)(F)F (stereo not drawn),inactive,inactive,inactive,3.87% (inactive),-2.79,3.03,inactive
Nc1nc2c(nc(Cl)n2C2OC(CO)C(O)C2O)c(=O)[nH]1 (stereo not drawn),inactive,inactive,inactive,3.5% (inactive),20,24.4,inactive
OCC1OC(n2cnc3c(NCc4ccco4)ncnc32)C(O)C1O (stereo not drawn),inactive,inactive,inactive,-0.247% (inactive),-4.44,-3.92,inactive
CNC1C(O)[C@@H]2OC(O[C@@H]3C(O)C(O)C(N)C[C@H]3N)C(N)C[C@H]2O[C@H]1O[C@@H]1OC(CO)C(N)C(O)C1O (stereo partly drawn),inactive,inactive,inactive,6.47% (inactive),16.9,24.6,inactive
CCC(C(N)=O)c1ccccc1 (stereo not drawn),inactive,inactive,inactive,9.01% (inactive),9.46,21.9,inactive
CC1CCC2(C(=O)O)CCC3(C)C(=CCC4C3(C)CCC3[C@@]4(C)CC(O)C(O)[C@@]3(C)CO)C2C1C (stereo partly drawn),inactive,inactive,inactive,3.5% (inactive),22.9,33.5,inactive
COc1ccc(/C=C/c2cc(O)cc(O[C@H]3OC(CO)C(O)C(O)C3O)c2)cc1 (stereo partly drawn),inactive,inactive,inactive,8.33% (inactive),12.8,23,inactive
C#CCCCCCCCCCCCC(=O)CC(O)COC(C)=O (stereo not drawn),inactive,inactive,inactive,3.5% (inactive),13.4,17.1,inactive
CCOC(=O)c1c(C)cc(O)c(C)c1O,inactive,inactive,inactive,6.04% (inactive),15.9,23.2,inactive
CC1(C)C2CC[C@@]1(C)C(=O)C2,inactive,inactive,inactive,3.53% (inactive),13.5,19.8,inactive
CC1CC[C@@]23CCC4(C)[C@@]5(C)CCC6C(C)(C)C(O)CC[C@@]6(C)C5C=C[C@@]4(OC2=O)C3C1C (stereo partly drawn),5.01 µM (active),inactive,inactive,1.82% (inactive),9.51,12.3,inactive
COc1cc(OC)c2c(c1Cl)OC1(C2=O)C(O)=CC(=O)CC1C (stereo not drawn),inactive,inactive,inactive,0.55% (inactive),-1.12,2.38,inactive
CC(=O)Oc1ccc2c(c1OC(C)=O)OCC1(O)Cc3c(cc(OC(C)=O)c(OC(C)=O)c3OC(C)=O)C21 (stereo not drawn),inactive,inactive,inactive,0.943% (inactive),9.82,11.3,inactive
CC1CC[C@@]2(OC1)OC1CC3C4CC[C@H]5CC(O)CC[C@@]5(C)C4CC[C@]3(C)C1C2C (stereo partly drawn),inactive,inactive,inactive,2.03% (inactive),27.2,29.7,inactive
CCCC(NC(C)C(=O)N1C(C(=O)O)CC2CCCCC21)C(=O)OCC (stereo not drawn),inactive,inactive,inactive,9% (inactive),4.3,11.7,inactive
CC1CC[C@]2(CO)CC[C@]3(C)C(=CCC4[C@@]5(C)CCC(O)C(C)(C)C5CC[C@@]43C)C2C1C (stereo partly drawn),inactive,inactive,inactive,6.23% (inactive),4.46,20,inactive
Cc1cn(C2CCC(CO)O2)c(=O)[nH]c1=O (stereo not drawn),inactive,inactive,inactive,4.05% (inactive),13.1,17.4,inactive
CC1(C)CC2/C(CO)=C/C=C/[C@](C)(O)CC[C@]21O (stereo partly drawn),15.8 µM (active),inactive,inactive,4.24% (inactive),22.8,29.9,inactive
CC1CCC(C(C)C)[C@H](O)C1 (stereo partly drawn),inactive,inactive,inactive,8.01% (inactive),-2.41,-1.46,inactive
Nc1ncnc2nc(Cl)[nH]c12,inactive,inactive,inactive,2.56% (inactive),-7.94,-3,inactive
Nc1nc2c(ncn2C2OC(CO)CC2O)c(=O)[nH]1 (stereo not drawn),inactive,inactive,inactive,6.37% (inactive),3.55,10.6,inactive
CC(=O)OCC(=O)C1CCC2C3CC=C4CC(O)CC[C@@]4(C)C3CC[C@]12C (stereo partly drawn),inactive,inactive,inactive,8.84% (inactive),22.6,38.3,inactive
O=C(O)C(O)C(O)C(O)C(O)C(=O)O (stereo not drawn),inactive,inactive,inactive,5% (inactive),3.45,13,inactive
